According to PubChem BioAssay AID920 (The Scripps Research Institute Molecular Screening Center, 2007):
Screen size: about 200,000 compounds; about 700 (0.35%) were called active.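 How the source made its calls: active means inhibition above a set limit, the mean inhibition across all tested compounds plus 3 SD (cut at about 34% in these data); inactive means the rest.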 The entries come from a sample that favours actives as a whole.

Assay: STAT1 signaling inhibitors, primary screen, cell-based, HTS, luciferase reporter (AID 920);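 further: 0% = IFN-gamma with DMSO and 100% = IFN-gamma with 300 µM nifuroxazide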
Settings: NIH 3T3 STAT1-luciferase reporter, IFN-gamma, luminescence; at 5.5 µM; hits give high values

inhibition, active:
COc1ccc(C(=O)/C=C/Nc2ccccn2)cc1 82.5%, CCOc1ccc(OCc2cccc(C(=O)N(CC)CC)c2)cc1 61%, COc1ccc(C2CC(c3cccs3)=NN2c2nc(C)c(C(C)=O)s2)cc1OC (configuration not stated) 34.5%, Fc1ccc2[nH]c3c(N4CCN(Cc5ccc6c(c5)OCO6)CC4)ncnc3c2c1 45.1%, C[C@@H]1C[C@@H]2O[C@H]2/C=C\C=C\C(=O)Cc2c(Cl)c(O)cc(O)c2C(=O)O1 41.3%, CCOC(=O)N1CCN(C(=O)C2CCN(c3ncnc4c3sc3cccc(F)c34)CC2)CC1 37.1%, O=C(CN1C(=O)c2ccccc2S1(=O)=O)N1CCc2ccccc21 61.3%, NS(=O)(=O)c1cccc(NC(=O)CSc2nc3ccccc3n2-c2ccccc2)c1 55.1%, Cn1cc([N+](=O)[O-])c(C(=O)Nc2ccc3c(c2)OCCO3)n1 48.8%, CCCC(=O)Nc1ccccc1N1CCN(C(=O)c2ccccc2)CC1 34.8%, CCC(C)NC(=O)c1c(N)n(/N=C/c2cccs2)c2nc3ccccc3nc12 (configuration not stated) 39.4%

inhibition, inactive:
Cc1ccc(N(C(=O)Cc2cccs2)C2C=CS(=O)(=O)C2)cc1Cl (configuration not stated) 0.68%, CC(=O)c1ccc(N2CCN(CC(=O)Nc3ccccc3N3CCOCC3)CC2)cc1 15%, CC1c2nc3ccccc3n2C(CC(=O)NCCCN2CCOCC2)C(=O)N1Cc1ccccc1 (configuration not stated) 6.33%, Nc1ccc(OCC(O)C[n+]2ccc(CCS(=O)(=O)[O-])cc2)cc1 (configuration not stated) 0.06%, CCC(=O)Nc1ccccc1N1CCN(S(C)(=O)=O)CC1 2.52%, O=C(c1cn(-c2ccccc2)nc1-c1cc2ccccc2oc1=O)N1CCOCC1 2.66%, Brc1ccc2nc(N3CCCC3)sc2c1 -39.3%, O=C(O)CSc1nnc(-c2ccc3c(c2)OCO3)n1-c1ccccc1 -5.92%, Cc1cccc(OCCNC(=S)NC(=O)c2cccnc2)c1 -6.17%, CCc1cc2c(SCC(=O)Nc3ncc(Cl)c(C)c3Cl)ncnc2s1 -4.22%, CN(C)CCNC(CC(=O)Nc1ccc(Cl)c(Cl)c1)C(=O)O (configuration not stated) 0.9%, CCCCOC(=O)CCCc1ccc([N+](=O)[O-])cc1[N+](=O)[O-] 6.62%, Cc1cccc(NS(=O)(=O)c2ccc(C)c(C(N)=O)c2)c1 14%, Cc1ccc(-c2nc(-c3cccnc3)sc2CC(=O)Nc2ccc(C)c(Cl)c2)cc1 13.7%, CCC(C)Sc1nnc(-c2c[nH]c3ccccc23)n1CCOC (configuration not stated) 3.54%, O=C(CN1CCN(c2ccccn2)CC1)N1CCc2ccccc21 -3.17%, CCc1cc2c(NC3CCCC3)ncnc2s1 22.1%, CCCCOc1ccc(C(=O)NCC(=O)OCC(=O)N2CCN(S(=O)(=O)c3ccc(C)cc3C)CC2)cc1 -1.91%, COc1ccc(CC(=O)Nc2cc(S(=O)(=O)N3CCCCC3)ccc2N2CCN(C)CC2)cc1 1.82%, CCOc1ccc2c(c1)C(c1ccc(C)cc1)=NNC(c1ccc(C)cc1)=N2 -36.9%, O=C(CC(=O)Nc1ccc(Cl)c(Cl)c1)N/N=C/c1ccc(O)cc1 6.41%, Cc1cccc(-n2c(SCC(=O)Nc3cccc(S(=O)(=O)NC4=NCCCCC4)c3)nc3ccccc3c2=O)c1C -1.66%, Cc1ccccc1-n1cc(CNC(=O)CC2C(=O)NCCN2C/C=C/c2ccccc2)cn1 (configuration not stated) -1.08%, Cc1ccc(-n2c(SCC(=O)Nc3ncc(Cl)cc3Cl)nc3ccccc32)cc1 12.4%, CCN(CC)S(=O)(=O)c1ccc(NC(=O)c2cccnc2Cl)c(NC(=O)c2cccnc2Cl)c1 10.8%, COc1ccc(C(=O)Nc2ccc3c(c2)OCO3)cc1OC -0.74%, Cc1ccc(C(C)(C)C)c(OCCCCN2CCCC2)c1 9.92%, CCn1c(SCC(=O)Nc2ccc(OC)c(OC)c2)nnc1-c1c[nH]c2ccccc12 3.46%, Cc1ccc2[nH]cc(CCCN3C(=O)c4ccccc4C3=O)c2c1 0.21%, O=C(Nc1nc2ccc([N+](=O)[O-])cc2s1)c1ccc(S(=O)(=O)N2CCCc3ccccc32)cc1 12.3%, CN(CC(=O)Nc1cccc(F)c1)CC(=O)Nc1cccc([N+](=O)[O-])c1 9.08%, CCN(CC)C(=O)CN(c1cccc([N+](=O)[O-])c1)S(=O)(=O)c1ccccc1 3.4%, CCOc1ccc(OCc2ccc(C(=O)Nc3cccc(C)n3)o2)cc1 -24.1%, S=C(NCCc1ccccc1)N1CCn2cccc2C1c1ccncc1 (configuration not stated) 21.8%, OCCC1CN(Cc2cccc(O)c2)CCN1CCc1ccccc1 (configuration not stated) 8.18%, Cc1noc(C)c1/C=N/Nc1ccc2ccccc2n1 -64.7%, COc1ccc(NC(=S)NCCN2CCC(C)CC2)cc1 4.93%, Fc1ccc2[nH]c3c(N4CCSCC4)ncnc3c2c1 25.6%, COc1cc(/C=N/NC(=O)c2ccccc2)ccc1OS(=O)(=O)c1ccccc1 -17.2%, Cc1noc(C)c1CCC(=O)O 3.78%, CCc1ccc(-c2nn(-c3ccccc3)cc2CSC(=N)N)cc1 -3.6%, CCn1c2ccccc2c2cc(NC(=O)COC(=O)c3cc(S(=O)(=O)N4CCCCC4)ccc3Cl)ccc21 5.58%, COc1ccc(CCNC(=O)COC(=O)/C=C/c2cccs2)cc1OC 9.78%, S=C(Nc1ccc2c(c1)OCO2)N1CCCC1 -9.5%, CCN(CC)S(=O)(=O)c1ccc(C)c(NC(=O)COc2ccc(Br)cc2Cl)c1 0.32%, COc1cc(SC)ccc1C(=O)Nc1cc(C)ccn1 -2.53%, COc1ccc(-c2cn3ccsc3n2)cc1 -38.6%, O=C(c1cccc([N+](=O)[O-])c1)N1CCN(C(=O)c2ccco2)CC1 1.07%, O=C(/C=C/c1ccccc1[N+](=O)[O-])NCC1CCCO1 (configuration not stated) -5.46%, O=C1c2ccccc2NC(c2ccccn2)N1NS(=O)(=O)c1ccccc1 (configuration not stated) -5.92%, Cc1ccc(C(=O)Cn2cccn2)cc1 -6.86%
